Results taken from PubChem BioAssay (NCI).
About 79,000 compounds went through this panel and 15% of them were active in at least one assay; those are over-represented in the sample as a whole. Values without a mark were called inactive. The source made the active and inactive calls. Cut-off read from the data, not from the text of the source: active = growth inhibition above about 70%; inactive = the rest.

Legend:
[1] = NCI Yeast Anticancer Drug Screen. Data for the rad50 strain (AID 155);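 note: 0% = growth of vehicle-only cultures of the same strain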; settings: S. cerevisiae rad50 strain growth inhibition; at 50.0 µM; hits give high values
How it was run: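 Vehicle-treated cultures provide the reference for the growth inhibition reported for compound-exposed, repair-deficient yeast.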

[2] = NCI Yeast Anticancer Drug Screen. Data for the mec2-1 strain (AID 157); settings: S. cerevisiae mec2-1 strain, at 50.0 µM, hits give high values
How it was run: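 Strain: mec2-1 (DNA repair/cell cycle alteration). Compound exposure, then growth measured; inhibition expressed relative to vehicle.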

[3] = NCI Yeast Anticancer Drug Screen. Data for the mlh1 rad18 strain (AID 175); settings: S. cerevisiae mlh1 rad18 strain growth inhibition; at 50.0 µM; hits give high values
How it was run: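 Read-out is yeast growth inhibition, calculated against vehicle-only controls. The compound was applied to a strain engineered with DNA damage repair alterations.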

[4] = NCI Yeast Anticancer Drug Screen. Data for the cln2 rad14 strain (AID 165);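 note: 0% = growth equal to vehicle treated cultures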; settings: S. cerevisiae cln2 rad14 strain, at 50.0 µM, hits give high values
How it was run: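 Compounds are applied to the cln2 rad14 yeast strain, and growth is then compared with that of vehicle-treated cultures to give inhibition.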

[5] = NCI Yeast Anticancer Drug Screen. Data for the sgs1 mgt1 strain (AID 161);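 note: 0% = growth of cultures given vehicle only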; settings: S. cerevisiae sgs1 mgt1 strain, at 50.0 µM, hits give high values
How it was run: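 Test agents were incubated with a DNA-repair-mutant yeast strain. Growth was then read and compared against vehicle-treated controls.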

[6] = NCI Yeast Anticancer Drug Screen. Data for the bub3 strain (AID 167); settings: S. cerevisiae bub3 mutant strain, at 50.0 µM, hits give high values
How it was run: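 Mutant yeast screening strain plus compound; vehicle-treated cultures serve as the 0% inhibition reference.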

| Structure (SMILES) | growth inhibition [1] | growth inhibition [2] | growth inhibition [3] | growth inhibition [4] | growth inhibition [5] | growth inhibition [6] |
| --- | --- | --- | --- | --- | --- | --- |
| Cc1ccc(-n2c(=S)[nH]c3ccccc3c2=O)cc1F | -23.9% | -25.9% | -18.1% | – | – | – |
| CC1NCCc2cc(O)c(O)cc21 (stereo not given) | 4.35% | 6.3% | 40% | – | – | – |
| CN1CN(c2ccccc2)C2(CCN(CCC3Oc4ccccc4O3)CC2)C1=O | -22.4% | 6.45% | 3.35% | -1.2% | – | – |
| O=C(CBr)OCCCS(=O)(=O)O | -24.9% | -34.4% | -33.8% | – | – | – |
| O=C1NC2NC3NC(=O)NC3NC2N1 (stereo not given) | 3.6% | – | -24.4% | -5.25% | 0.2% | 10.2% |
| C[N+]1([O-])C2CCC1CC(OC(=O)C(O)c1ccccc1)C2 (stereo not given) | 1.45% | -21.2% | 3.4% | – | – | – |
| CCCOP(=O)(CCl)OCCC | -7.8% | -5.05% | 8.25% | – | – | – |
| NC(=O)NNc1ccc([N+](=O)[O-])cc1[N+](=O)[O-] | 12.1% | -5.4% | 14.8% | – | – | – |
| CC1C2C=CC1C(c1c3ccc(=O)cc-3oc3cc(O)ccc13)C2C(=O)O (stereo not given) | -4.85% | 2.15% | 21.4% | – | – | – |
| O=[N+]([O-])c1ccc(Cl)c(OCCCOc2ccc(S(=O)(=O)F)cc2)c1 | -8.7% | -6.9% | 7.85% | 3.7% | – | -3.75% |
| O=C1C(Cl)=C(Cl)C1(Cl)Cl | -3.5% | -20.4% | -2.65% | – | – | – |
| O=C(Cc1ccccc1)OCC1CCCO1 (stereo not given) | 18.2% | – | 10.5% | -25.7% | -3.45% | -17.8% |
| CC1=C(C)C(=O)O[C@@H]([C@](C)(O)[C@]2(O)CC[C@@]3(O)[C@@H]4C[C@H](O)[C@]5(O)[C@@H](O)C=CC(=O)[C@]5(C)[C@H]4CC[C@]23C)C1 | 21.9% | – | -52.8% | 23.2% | 7.1% | 9.5% |
| CC(=O)C(N)Cc1ccccc1 (stereo not given) | 24.4% | – | 15.2% | -26.6% | 10% | 23.2% |
| Cc1ccc(NC(=O)C(=O)C2C(=O)NC(=O)NC2=O)c(C)c1 | 13.9% | – | 17.6% | 11.2% | 5.75% | 15.9% |
| CCOC(=O)C(Cc1ccc(N(CCCl)CCCl)cc1)NC(=O)C(C)NC(C)=O (stereo not given) | 0.45% | – | 7% | 15.7% | -15.5% | -0.6% |
| CCOP(=O)(OCC)C(C)(C)OC(=O)NC#N | -24.2% | – | -28.8% | -8.85% | -36.2% | -13.6% |
| S=C(N/N=C\c1cccc(I)c1)NC1CN2CCC1CC2 (stereo not given) | 19.1% | – | 13.9% | 14.8% | 14.4% | 3.2% |
| COc1cc2c(cc1OC)C13CCN4CC5=CCOC6CC(=O)N2C1C6C5CC43O (stereo not given) | -13.9% | – | -47.4% | 8.55% | -8.05% | -4.2% |
| NC(=O)Oc1cc(OC(N)=O)cc(N(CCCl)CCCl)c1 | 32.8% | – | 40% | 12% | 36.6% | 40% |
| Cc1ccc(OP(=O)(Oc2ccc(C)cc2)Oc2ccc(C)cc2)cc1.Cc1ccc(OP(=O)(Oc2ccc(C)cc2)Oc2ccc(C)cc2)cc1.[Cl][Cr]([Cl])[Cl] | -1.05% | – | 4.45% | -7% | -2.1% | 0.9% |
| CCCOC(C(=O)OC1CCC2CCC1N2C)(c1ccccc1)c1ccccc1 (stereo not given) | 5.4% | – | 32.9% | 13.8% | 17.8% | 28.8% |
| COc1ccc(NC2=C(C)C(=O)C3=C(C2=O)[C@H](COC(N)=O)[C@]2(OC)[C@@H]4N[C@@H]4CN32)cc1 | 81.7% (active) | – | 73.7% (active) | 71.6% (active) | 74.8% (active) | 69.4% |

| Structure (SMILES) | growth inhibition [1] | growth inhibition [2] | growth inhibition [3] | growth inhibition [4] | growth inhibition [5] | growth inhibition [6] |
| --- | --- | --- | --- | --- | --- | --- |
| Oc1ccccc1C=NCCN=Cc1ccccc1O.[Cu] | 15.4% | – | -7.7% | -36.4% | -4.75% | 3.55% |
| COC(=O)C(C)N(CCCl)P1(=O)OCCCN1CCCl (stereo not given) | 49.2% | – | 20.6% | 8.7% | -6.15% | -20.6% |
| CC1=NCCc2c1[nH]c1cc(O)ccc21 | 6.65% | – | 4% | -3.85% | -12.6% | -15.6% |
| CC1(C)CN=C(Nc2ccc(F)c(Cl)c2)S1 | 12.9% | – | -35.4% | 9.8% | -17.9% | -24.7% |
| CCN1/C(=C/C=C2\CCC(/C=C/c3sc4ccc(Cl)cc4[n+]3CC)=C2N(c2ccccc2)c2ccccc2)Sc2ccc(Cl)cc21 | 14.4% | – | 56.7% | 4.05% | 64.9% | 57.4% |
| CN1C2c3ccccc3C3C4c5ccccc5C(C31)C(C2[N+](=O)[O-])N4C (stereo not given) | -12.8% | – | -13.5% | – | – | – |
| C[C@]12CC[C@H](O)C=C1CC[C@@H]1[C@@H]2CC[C@]2(C)C(c3ccc(=O)oc3)CC[C@]12O (stereo not given in full) | -2.85% | – | 8.75% | 10.9% | 17.9% | 0.05% |
| CC(=O)CCC(=O)O | -7.05% | – | -19.9% | 16.1% | -39.2% | -7.25% |
| [I][Ni][I].c1ccc([PH+](c2ccccc2)c2ccccc2)cc1.c1ccc([PH+](c2ccccc2)c2ccccc2)cc1 | 21% | – | 48.7% | 17.6% | 64% | 5.7% |
| CCCCOP(=S)(OCCCC)Oc1ccc(Cl)cc1Cl | -4.95% | – | -1.95% | -0.25% | -0.55% | 17.5% |
| CCOP(=O)(CC(=O)c1cc2ccccc2[nH]1)OCC | -3.5% | – | -19.8% | 1.2% | -2.1% | -8.1% |
| CC[C@@]1(O)C(=O)OCc2c1cc1n(c2=O)Cc2cc3cc(OC)ccc3nc2-1 | – | – | – | 80.7% (active) | 86.7% (active) | 83.6% (active) |
| CCC1CN1CCC(=O)Nc1ccccc1 (stereo not given) | -2.8% | – | 6.3% | -35.2% | -14.2% | -17.6% |
| O=C(O)C(Cl)C(=O)O | -4.4% | – | -13.9% | -26.4% | 9% | -0.35% |
| O=C(COc1ccc(Cl)c(Cl)c1)Nc1ccccc1S(=O)(=O)F | 27.6% | – | 21.4% | 21.6% | -3.8% | 5.15% |
| CS(=N)(=O)CCC(N)P(=O)(O)O (stereo not given) | -29.8% | – | -27.9% | 13.9% | 6.85% | -50.5% |
| [Br][Sn]([Br])([CH2][Sn]([Br])([c]1ccccc1)[c]1ccccc1)[c]1ccccc1 | – | – | 81.7% (active) | – | – | – |
| CCOC(=O)/C=C1/C=C(C)CC(C)(C)C1 (tested in a mixture with another compound) | -0.3% | – | 1.7% | -40.5% | -9.1% | 19% |
| CN1C2CCC1C(Br)C(=O)C2 (stereo not given) | – | – | -51.2% | – | – | – |
| [CH3][Sn]1([CH3])[O]CC(COc2cc(Cl)c(Cl)cc2Cl)[O]1 (stereo not given) | -22.4% | – | 4.5% | 5.35% | 2.95% | -10.1% |
| CC(I)C(N)=O (stereo not given) | -16.6% | – | -17% | -4.15% | -19.5% | -4% |
| CCOP(=O)(OCC)OP(=O)(OCC)OCC | -9.35% | – | -13.4% | -10.1% | -42.7% | -49.4% |
